This is a sample that favours compounds with a hit; in the whole collection about 7.8% have one here.
HCV inhibitor – qHTS Assay for Inhibitors of Hepatitis C Virus (HCV). Huh7.5.1 HCVcc-Cre infection, luciferase reporter, 44 h. Potency, µM (highest dose often 41.8 µM), for inactives: top-dose activity change, negative = inhibition, actives largely listed as inhibitors. 340,000 compounds, 3.4% hits. AID 651820, 2012; active means well fitted inhibition curve with a large enough effect; inconclusive means small, poorly fitted or top-dose-only effect, or another doubt; inactive means no such curve, though single readings can be large or run the other way; further: potency means the concentration at half of the fitted maximal effect
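Infectious HCV cell culture screen: compound-treated cells (1,000/well, pre-plated 4 h) are infected with HCVcc-Cre at roughly 0.5 moi and grown 44 h. Infection is quantified by luciferase signal after 15 min substrate incubation at room temperature.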
LASV entry inh – qHTS for Inhibitors of binding or entry into cells for Lassa Virus | Lassa virus pseudotype entry inhibition, cell reporter | Potency, µM (top dose mostly 37.9 µM), inactives show top-dose activity change, negative = inhibition, usual class: inhibitors | 300,000 compounds, 1.2% hits | AID 540256, 2011; calls by dose curve; tested in HEK293 cells; further: potency means the concentration at half of the fitted maximal effect; nearly all actives have a fitted effect of over 50% in size
HCMV antiviral – qHTS Assay for inhibitors of the human cytomegalovirus (HCMV) | HFF cells, HCMV-luciferase reporter, 72 h; stronger effect = lower value | activity change, negative = inhibition, % at 57.5 µM | 410,000 compounds, 4.5% hits; in the data active means activity change below about -60%; inconclusive means no clear call, values can overlap the other calls; inactive means above about -39%
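Two compound doses tested in HFFs infected with HCMV-luciferase, MOI 1 PFU/cell, 72 h at 37C. Lysate luminescence read with OneGlo; data normalized against buffer-only and 10uM Salinomycin inhibitor controls.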
Vaccinia Venus – qHTS for Stage-Specific Inhibitors of Vaccinia Orthopoxvirus: Venus Reporter Primary qHTS; Vaccinia virus Venus reporter expression, fluorescence; Potency, µM (doses to about 36.5 µM), for the others: at the highest dose activity change, negative = inhibition, usual class: inhibitors; 330,000 compounds, 0.46% hits; AID 720580, 2013; calls by dose curve; tested in A549 cells; further: potency means the concentration at half of the fitted maximal effect; nearly all actives have a fitted effect of over 30% in size
Vaccinia mCherry – qHTS for Stage-Specific Inhibitors of Vaccinia Orthopoxvirus: mCherry Reporter Primary qHTS; Vaccinia virus mCherry reporter infection, fluorescence; Potency, µM (top dose mostly 36.5 µM), for inactives: at the highest dose activity change, negative = inhibition, usual class: inhibitors; 310,000 compounds, 0.63% hits; calls by dose curve; tested in A549 cells; further: potency means the concentration at half of the fitted maximal effect; nearly all actives have a fitted effect of over 35% in size
Marburg entry inh – qHTS for inhibitors of binding or entry into cells for Marburg Virus. Marburg virus pseudotyped entry inhibition, cell reporter. Potency, µM (highest dose often 37.8 µM), without a hit: at the highest dose activity change, negative = inhibition, hits mostly inhibitors. 300,000 compounds, 1.8% hits. AID 540276, 2011; calls by dose curve; tested in HEK293 cells; further: potency means the concentration at half of the fitted maximal effect
* = called active by the depositor; i = inactive; ? = inconclusive; · = no result shown; ! = not active in a repeat; [ ] = another dose, or the depositor's remark. On the % scale 0 is the no-effect control and ±100 the full control effect.

SMILES	HCV inhibitor	LASV entry inh	HCMV antiviral	Vaccinia Venus	Vaccinia mCherry	Marburg entry inh
O=C1c2ccccc2-c2onc3ccc(Oc4ccccc4)c1c23	?	10µM*	38.2	209.0%	33.4%	?
Cc1ccc(NC(=O)C2CCCN(S(=O)(=O)c3ccc(C)cc3)C2)cc1 (stereo not drawn)	·	-3.2%[46.1 µM]	?	-8.7%	-5.0%	6.0%[46.1 µM]
Cc1ccc(C)n1C1C(=O)N(C)c2ccc(OC(F)(F)F)cc21 (stereo not drawn)	·	·	-1.2	·	·	·
O=[N+]([O-])c1ccc(Nc2ccccc2O)c2nonc12	-6.6%	·	-60.6*	·	·	·
Cc1ccc(NC(=O)CSc2nnc3nc(C)cc(C)n23)cc1	·	0.0%[46.1 µM]	-13.5	-3.4%	-4.0%	-7.9%[46.1 µM]
COC(=O)c1ccccc1NC(=O)CCCn1c(=O)c2cccn2c2cccnc21	·	24.1%[46.1 µM]	9.4	-2.8%	-12.6%	·
C=CCC[C@@H](Cc1ccc(F)cc1)C(=O)OC[C@@H](Cc1c[nH]c2ccccc12)NC(=O)[C@H](CC=C)CC(=O)N[C@H](CO)Cc1ccccc1	?	·	?	11.2µM*	-32.0%	·
Clc1ccc(/C=N/Nc2nnc(Cl)c3ccccc23)cc1	7.1%	?	118.8	-9.2%	-12.5%	-0.1%
CN(C)CCCNC(=S)Nc1ccc(Oc2ccccc2)cc1	?	14.9%	?	-8.0%	-26.3%	?
O=C(CCS(=O)(=O)c1ccc(F)cc1)Nc1nnc(-c2ccc(F)cc2)o1	12.1%	-12.5%	6.9	?	10µM*	-7.7%
CN1CCCN(C(=O)[C@@H]2C[C@@H](Sc3nc4ccccc4[nH]3)CN2Cc2ccc(OC(F)(F)F)cc2)CC1	·	·	·	-8.8%	-24.4%	·
CC(C)C(NS(C)(=O)=O)c1nnc2n1CCN(Cc1ccc3cccnc3c1)CC2 (stereo not drawn)	·	·	·	-0.6%	-5.5%	·
COc1ccc(CNC(=O)c2c(N)n(CCCN3CCOCC3)c3nc4ccccc4nc23)cc1	?	23.1µM*	-26.1	·	·	16.4µM*
CC(=O)Nc1ccc(NS(=O)(=O)c2cc(-c3cnc(C4CC4)o3)ccc2C)cc1	-19.4%	·	14.4	·	·	·
O=C(Nc1ccc(Cl)c(S(=O)(=O)N2CCOCC2)c1)c1cc2ccccc2oc1=O	16.1%	23.9%	26.5	-1.4%	-1.5%	8.5%
C[C@H]1[C@H](c2ccccc2)Oc2cccc(N3CCCC3)c2S(=O)(=O)N1Cc1cccc(F)c1	·	·	-14.8	·	·	·
CCOC(=O)CN1C(=O)[C@@]2(CC(C)=C[C@@H](COCc3ccccc3)O2)c2ccccc21	·	?	·	·	·	7.0%[14.2 µM]
CCOC(=O)C1CCCN(CC(=O)Nc2ccc(C(=O)Nc3ccccc3OC)cc2)C1 (stereo not drawn)	11.2µM*	-0.3%	-19.5	-13.1%	-1.2%	?
O=C(NCc1ccccc1)c1onc(CSc2ccccc2)c1C(=O)NCC1CC1	10µM*	·	-11.7	?	-24.9%	·
C=CCn1c(SCC(=O)NC(N)=O)nnc1-c1cc2c(s1)CCC(CC)C2 (stereo not drawn)	6.5%	-28.4%	-14.8	-17.9%	i	19.7%
COc1ccc(OC)c(NC(=O)Cc2coc3ccc(C(C)C)cc23)c1	·	-4.8%[46.1 µM]	-6.7	-9.3%	-6.8%	-29.3%[46.1 µM]
COc1cc2ccccc2cc1C(=O)Nc1cc(C)ccn1	12.6µM*	-4.1%[46.1 µM]	84.6	-10.2%	-10.1%	?
O=C(Nc1c(C(=O)N2CCN(c3ccccc3F)CC2)oc2ccccc12)c1ccc(Br)o1	·	-0.9%[46.1 µM]	-30.5	-7.3%	-10.5%	?
COc1ccc(-c2nnc(-c3ccc(Br)o3)o2)cc1OC	-16.5%	3.0%	-107.1*	·	·	21.5%
COc1ccc(CCN(C)C(=O)c2cc(S(=O)(=O)NCc3ccccc3)ccc2C)cc1OC	8.91µM*	-1.2%	?	-14.2%	i	?
SMILES	HCV inhibitor	LASV entry inh	HCMV antiviral	Vaccinia Venus	Vaccinia mCherry	Marburg entry inh
O=S(=O)(NCCC(c1ccc(F)cc1)c1ccco1)c1ccccc1 (stereo not drawn)	?	-17.9%	?	-23.5%	-28.9%	-9.4%
CCCC(C)C(=O)Nc1nc(C)c(-c2csc(Nc3ccc(Cl)cc3)n2)s1 (stereo not drawn)	-6.8%[8.37 µM]	·	-80.1*	?	?	·
CCCn1c(C)cc(C(=O)COc2ccc(C)nc2[N+](=O)[O-])c1C	-27.5%	14.8%	-89.0*	-5.9%	-10.6%	?
COCCn1c(CNC(=O)c2cccc(N(C)C)c2)nc2cccnc21	·	2.0%[46.1 µM]	-14.1	-2.2%	-8.9%	·
CCC1CN(C(=O)N2CCC(C(=O)NCCC3=CCCCC3)CC2)c2cc(C)ccc2O1 (stereo not drawn)	·	-19.8%[46.1 µM]	128.9	-5.7%	15.4%	·
Cc1ccc(S(=O)(=O)Nc2ccccc2C(=O)Nc2nc(-c3ccc(F)cc3)cs2)cc1	6.31µM*	3.26µM*	-103.1*	?	?	2.82µM*
COc1ccc(CNn2c(C)nc3ccccc3c2=O)cc1	-26.2%	0.9%	47.1	-18.5%	?	?
CCOC(=O)CNC(=O)Cn1cnc2c(nnn2-c2ccc(F)cc2)c1=O	6.9%	1.1%	-27.0	·	·	?
CCOc1ccc(OCc2cccc(C(=O)N/N=C/c3cccnc3)c2)cc1	2.4%	1.58µM*	82.7	-7.5%	-16.5%	0.316µM*
Cc1c(Cl)cccc1NC(=O)Cn1cc2c(n1)CCCC2	·	-0.8%[46.1 µM]	-13.5	-12.4%	-5.8%	-12.9%[46.1 µM]
Cc1nn(C)c(Cl)c1NC(=O)OCc1ccc(Cl)cc1Cl	10µM*	-25.4%	-95.6*	-22.0%	-9.5%	?
COc1ccc(S(=O)(=O)N(C)CC(=O)N2CCN(C)CC2)cc1Cl	7.9%	·	-100.4*	·	·	·
Cc1ccc(C(=O)N2C(=S)C(c3ccc(F)cc3)=NC23CCN(C)CC3)cc1	?	?	-84.6*	-19.0%	-29.4%	?
COc1cccc(-c2nc(-c3ccc(NC(=O)Cc4ccccc4OC)cc3)no2)c1	6.31µM*	-8.9%	·	9.6%	i	-4.5%
O=C(Nc1nc(COc2ccccc2)cs1)C12CC3CC(CC(C3)C1)C2	?	-5.2%	-84.0*	·	·	-4.6%

Source: PubChem BioAssay (National Center for Advancing Translational Sciences (NCATS))
